Values joined by “and” are separate entries in the source; they are usually repeats but may differ in a detail not shown here. Identical values can stand only once. Inconclusive results are not listed. Where a call stands in place of a potency, no number is given. A structure can be active in one record and inactive in another. Active and inactive are the calls of the source. Unless noted, calls follow the shape of the dose curve; as a rule, active = well fitted curve in the direction sought with a large enough effect in the repeat runs; inconclusive = weak or mixed curves; inactive = no such curve, though single readings can be large; an effect the other way counts as inactive or inconclusive.
Assays:
[1] = qHTS assay to identify small molecule antagonists of the glucocorticoid receptor (GR) signaling pathway - cell viability counter screen (AID 720693); also: nearly all actives have a fitted effect of over 55% in size
[2] = qHTS assay for identifying genotoxic compounds that show differential cytotoxicity against isogenic chicken DT40 cell lines with known DNA damage response pathways - wild type cell line (AID 743012); also: nearly all actives have a fitted effect of over 60% in size; also: potency is read from the fitted curve at half-maximal effect
Summary of the method: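 Wild-type DT40 cells (300/well) exposed to compounds for 40 hours at 37 C/5% CO2. Viability read by CellTiter-Glo luminescence after 30 min at room temperature.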

[3] = qHTS assay for identifying genotoxic compounds that show differential cytotoxicity against isogenic chicken DT40 cell lines with known DNA damage response pathways - Rad54/Ku70 mutant cell line (AID 743015); also: nearly all actives have a fitted effect of over 60% in size; also: potency is read from the fitted curve at half-maximal effect
[4] = qHTS assay to identify small molecule antagonists of the androgen receptor (AR) signaling pathway - cell viability counter screen (AID 743033; also: nearly all actives have a fitted effect of over 45% in size; also: potency is read from the fitted curve at half-maximal effect)
[5] = qHTS assay to identify small molecule antagonists of the androgen receptor (AR) signaling pathway using the MDA cell line - cell viability counter screen (AID 743041; also: nearly all actives have a fitted effect of over 45% in size)
Summary of the method: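 Same-well cytotoxicity was assessed by CellTiter-Fluor in MDA-kb2 AR-luc cells after 16 h of compound treatment under R1881 agonism.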

[6] = qHTS assay to identify small molecule antagonists of the thyroid receptor (TR) signaling pathway - cell viability counter screen (AID 743064); also: nearly all actives have a fitted effect of over 50% in size; also: potency is read from the fitted curve at half-maximal effect
Summary of the method: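 Plate GH3.TRE-Luc cells; incubate 4 h at 37 °C; add compound, then T3 to 1 nM final; incubate 23.5 h; add CellTiter-Fluor; incubate 30 min at 37 °C, 5% CO2; read fluorescence.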

[7] = qHTS assay to identify small molecule antagonists of the thyroid receptor (TR) signaling pathway (AID 743065); also: nearly all actives have a fitted effect of over 55% in size; also: potency is read from the fitted curve at half-maximal effect
Summary of the method: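 GH3.TRE-Luc rat pituitary cells (two TREs driving luciferase) were dosed with compound, then stimulated with 1 nM T3 (final) for 23.5 h at 37 C. ONE-Glo luminescence was the read-out, with CellTiter-Fluor fluorescence as the cytotoxicity counter-screen.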

[8] = system: thyroid hormone receptor (rat, GH3 cells); test: qHTS assay to identify small molecule agonists of the thyroid receptor (TR) signaling pathway (AID 743066; calls by dose curve)
[9] = qHTS assay to identify small molecule antagonists of the estrogen receptor alpha (ER-alpha) signaling pathway - cell viability counter screen (AID 743074; calls by dose curve;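 also: HEK293 cells carrying ER-alpha-UAS-bla reporter stimulated with 17beta-estradiol; nearly all actives have a fitted effect of over 45% in size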; also: potency is read from the fitted curve at half-maximal effect)
[10] = qHTS assay to identify small molecule antagonists of the estrogen receptor alpha (ER-alpha) signaling pathway using the BG1 cell line - cell viability counter screen (AID 743081);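 also: compound given together with 17beta-estradiol as the ER stimulus; nearly all actives have a fitted effect of over 45% in size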
Aromatase (Homo sapiens) = Aromatase (Homo sapiens) (UniProt P11511); test: qHTS assay to identify aromatase inhibitors (AID 743083); also: nearly all actives have a fitted effect of over 55% in size; also: potency is read from the fitted curve at half-maximal effect
[11] = molecular target: Estrogen receptor (Homo sapiens) (UniProt P03372); test: qHTS assay to identify small molecule agonists of the estrogen receptor alpha (ER-alpha) signaling pathway (AID 743075; calls by dose curve;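 also: HEK293 GripTite cells with ER-alpha and UAS-driven beta-lactamase reporter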)
[12] = qHTS assay to identify small molecule antagonists of the estrogen receptor alpha (ER-alpha) signaling pathway using the BG1 cell line (AID 743080; calls by dose curve;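 also: BG1 cells stimulated with 17beta-estradiol alongside compound; nearly all actives have a fitted effect of over 25% in size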)
Summary of the method: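 Seeding, 24 h rest, compound transfer from DMSO, 17beta-estradiol addition, 21.5 h incubation, CellTiter-Fluor (30 min, 37 C), then ONE-Glo (30 min, room temperature): this sequence was run on BG1-Luc-4E2 reporter cells.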

[13] = qHTS assay for identifying genotoxic compounds that show differential cytotoxicity against isogenic chicken DT40 cell lines with known DNA damage response pathways - Rev3 mutant cell line (AID 743014); also: potency is read from the fitted curve at half-maximal effect; nearly all actives have a fitted effect of over 55% in size
[14] = molecular target: Androgen receptor (Homo sapiens) (UniProt P10275); test: qHTS assay to identify small molecule antagonists of the androgen receptor (AR) signaling pathway (AID 743035; active = well fitted inhibition curve with a large enough effect in the signal ratio in the repeat runs, not every such curve was filed as active; the % refers to the signal ratio; also: potency is read from the fitted curve at half-maximal effect)
Summary of the method: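 HEK293 cells stably carrying UAS-beta-lactamase reporter, 2,000/well, given compounds plus R1881 agonist and incubated 16 h at 37C. LiveBLAzer B/G FRET substrate then added for 2 h at room temperature before fluorescence reading.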

[15] = molecular target: Androgen receptor (Homo sapiens) (UniProt P10275); test: qHTS assay to identify small molecule agonists of the androgen receptor (AR) signaling pathway using the MDA cell line (AID 743040; also: nearly all actives have a fitted effect of over 20% in size); conditions: MDA-kb2 AR-luc cells, MMTV luciferase, 16 h, stronger effect = higher value
Summary of the method: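 Human breast carcinoma MDA-kb2 reporter cells (MMTV-luc, AR/GR elements) were treated for 16 h at 37C in 0% CO2 following a 5 h settling period. Signal was quantified by ONE-Glo luminescence.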

[16] = molecular target: Androgen receptor (Homo sapiens) (UniProt P10275); test: qHTS assay to identify small molecule antagonists of the androgen receptor (AR) signaling pathway using the MDA cell line (AID 743042; also: nearly all actives have a fitted effect of over 55% in size; also: potency is read from the fitted curve at half-maximal effect)
Summary of the method: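 MDA-kb2 breast carcinoma cells carrying MMTV-luciferase (AR/GR responsive) were co-treated with compounds and the agonist R1881 for 16 h at 37C. Inhibition read as ONE-Glo luminescence; CellTiter-Fluor fluorescence measured in parallel for cytotoxicity.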

Sequence of Aromatase (Homo sapiens) (P11511 whole entry, looked up): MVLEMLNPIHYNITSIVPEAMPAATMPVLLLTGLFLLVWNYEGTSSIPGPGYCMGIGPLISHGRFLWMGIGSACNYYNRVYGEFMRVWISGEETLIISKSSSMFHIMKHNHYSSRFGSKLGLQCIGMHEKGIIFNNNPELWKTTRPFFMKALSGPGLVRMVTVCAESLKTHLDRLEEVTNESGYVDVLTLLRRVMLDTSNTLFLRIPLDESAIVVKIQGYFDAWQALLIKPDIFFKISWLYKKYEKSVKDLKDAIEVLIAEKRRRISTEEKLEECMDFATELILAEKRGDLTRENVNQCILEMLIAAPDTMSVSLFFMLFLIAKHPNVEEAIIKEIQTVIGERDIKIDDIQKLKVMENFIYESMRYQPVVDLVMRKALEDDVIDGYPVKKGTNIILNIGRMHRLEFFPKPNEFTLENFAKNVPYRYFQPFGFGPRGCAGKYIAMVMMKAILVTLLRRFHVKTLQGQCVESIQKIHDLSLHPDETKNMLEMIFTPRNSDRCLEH
Sequence of Androgen receptor (Homo sapiens) (P10275 whole entry, looked up): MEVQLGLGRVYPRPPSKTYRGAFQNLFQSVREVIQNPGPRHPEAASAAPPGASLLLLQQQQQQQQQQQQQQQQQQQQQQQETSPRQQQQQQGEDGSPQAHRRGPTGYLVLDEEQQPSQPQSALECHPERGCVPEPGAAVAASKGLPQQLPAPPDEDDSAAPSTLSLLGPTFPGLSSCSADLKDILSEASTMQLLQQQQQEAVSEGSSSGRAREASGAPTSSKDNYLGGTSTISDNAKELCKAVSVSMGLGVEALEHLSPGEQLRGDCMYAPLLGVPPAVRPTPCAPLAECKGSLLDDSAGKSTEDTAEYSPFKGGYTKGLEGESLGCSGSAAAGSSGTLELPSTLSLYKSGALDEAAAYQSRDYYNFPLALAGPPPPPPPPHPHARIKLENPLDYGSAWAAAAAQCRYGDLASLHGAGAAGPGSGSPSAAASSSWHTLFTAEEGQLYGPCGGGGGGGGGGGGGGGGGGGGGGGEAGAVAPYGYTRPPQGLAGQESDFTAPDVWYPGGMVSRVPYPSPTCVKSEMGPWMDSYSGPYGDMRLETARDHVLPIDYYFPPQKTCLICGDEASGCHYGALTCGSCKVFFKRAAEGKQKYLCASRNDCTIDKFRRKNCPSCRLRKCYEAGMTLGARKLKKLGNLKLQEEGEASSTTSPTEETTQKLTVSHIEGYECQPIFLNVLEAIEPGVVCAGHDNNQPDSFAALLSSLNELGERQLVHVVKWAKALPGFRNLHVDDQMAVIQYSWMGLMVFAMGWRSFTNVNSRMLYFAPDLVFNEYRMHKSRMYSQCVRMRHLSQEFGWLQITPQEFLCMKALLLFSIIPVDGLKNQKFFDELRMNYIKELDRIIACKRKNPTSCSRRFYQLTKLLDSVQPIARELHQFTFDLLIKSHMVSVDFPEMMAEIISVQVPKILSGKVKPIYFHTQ
Sequence of Estrogen receptor (Homo sapiens) (P03372 whole entry, looked up): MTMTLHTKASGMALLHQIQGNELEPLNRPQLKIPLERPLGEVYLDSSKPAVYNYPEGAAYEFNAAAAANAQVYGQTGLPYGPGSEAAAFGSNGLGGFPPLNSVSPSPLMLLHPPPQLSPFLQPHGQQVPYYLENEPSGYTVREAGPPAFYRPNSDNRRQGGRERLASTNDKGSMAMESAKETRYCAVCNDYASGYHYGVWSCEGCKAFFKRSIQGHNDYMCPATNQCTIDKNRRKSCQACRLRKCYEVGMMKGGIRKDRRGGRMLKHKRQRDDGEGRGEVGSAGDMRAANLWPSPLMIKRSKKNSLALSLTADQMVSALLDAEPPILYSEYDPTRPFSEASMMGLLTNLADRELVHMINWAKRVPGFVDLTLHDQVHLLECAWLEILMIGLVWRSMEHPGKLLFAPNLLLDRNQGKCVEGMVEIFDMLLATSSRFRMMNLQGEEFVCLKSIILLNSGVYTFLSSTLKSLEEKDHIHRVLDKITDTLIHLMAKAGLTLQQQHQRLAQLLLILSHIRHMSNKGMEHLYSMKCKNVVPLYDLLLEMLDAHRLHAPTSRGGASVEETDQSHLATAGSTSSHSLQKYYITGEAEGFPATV

| Structure (SMILES) | Potency [1] | Potency [2] | Potency [3] | Potency [4] | Potency [5] | Potency [6] | Potency [7] | Potency [8] | Potency [9] | Potency [10] | Potency (Aromatase (Homo sapiens)) | Potency [11] | Potency [12] | Potency [13] | Potency [14] | activity change ([15]; at 70.3 µM (top of the series)) | activity change ([15]; at 95 µM (top of the series)) | Potency [16] |
| --- | --- | --- | --- | --- | --- | --- | --- | --- | --- | --- | --- | --- | --- | --- | --- | --- | --- | --- |
| CC(O)CN(CC(C)O)CC(C)O (stereo not drawn) | inactive | inactive | inactive | inactive | inactive | inactive | inactive | inactive | inactive | inactive | inactive |  |  |  |  |  |  |  |
| N#CCCCCC#N | inactive | inactive | inactive | inactive | inactive |  | inactive | inactive | inactive | inactive | inactive |  |  |  |  |  |  |  |
| CC1(C)C(C(=O)OC(C#N)c2cccc(Oc3ccccc3)c2)C1(C)C (stereo not drawn) | inactive | inactive and 48.5 µM (active) | inactive and 54.4 µM (active) | inactive | inactive | inactive |  | inactive | inactive | inactive | 48.9 µM (active) | inactive | inactive |  |  |  |  |  |
| Oc1ccc(Cl)cc1Cc1ccccc1 |  | 21.1 µM (active) and 6.19 µM (active) | 29.8 µM (active) and 48.6 µM (active) and 16.5 µM (active) | inactive and 38.9 µM (active) and 39.4 µM (active) | inactive | 48.6 µM (active) and 36.7 µM (active) | 54.5 µM (active) and 43.3 µM (active) | inactive | inactive and 49 µM (active) and 12.4 µM (active) | inactive | 27.3 µM (active) and 30.9 µM (active) |  |  | 26.6 µM (active) and 54.5 µM (active) and 21.3 µM (active) | 19.5 µM (active) | -0.884% (inactive) and -9.7% (inactive) | -7.19% (inactive) | inactive and 54.5 µM (active) |
